Results filed as inconclusive are left out. The source made the active and inactive calls. Unless noted, calls follow the shape of the dose curve; as a rule, active = well fitted curve in the direction sought with a large enough effect in the repeat runs; inconclusive = weak or mixed curves; inactive = no such curve, though single readings can be large; an effect the other way counts as inactive or inconclusive.
Tests used:
[1] = molecular target: Thyrotropin-releasing hormone receptor (Homo sapiens) (UniProt P34981); test: qHTS assay to identify small molecule agonists of the thyrotropin-releasing hormone receptor (TRHR) signaling pathway (AID 1346891; calls by dose curve; also: series mostly up to about 58 µM)
In short: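 Intracellular calcium rise, read as fluorescence every second for 3 min, served as the agonist signal in dye-loaded HEK293 cells expressing TRHR; each compound ran at 15 concentrations in triplicate.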

[2] = Human pregnane X receptor (PXR) small molecule agonists, qHTS cell viability counter screen (AID 1346977); also: nearly all actives have a fitted effect of over 50% in size
In short: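 PXR-Luc HepG2, 2,000 cells/well, 5% charcoal-stripped FBS; 5hr settle; cpd 24hr, 37C/5% CO2; CellTiter-Fluor at 23hr, read 1hr later (fluorescence).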

[3] = Caspase-3/7 induction in CHO-K1 cells by small molecules, qHTS cell viability counter screen (AID 1346979); also: nearly all actives have a fitted effect of over 35% in size
In short: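 Cells (CHO-K1, wild type) are plated at 1,500 per well and incubated 5hr. Test compounds in DMSO are then pinned in, followed by 16hr at 37C and 5% CO2. Viability is read by CellTiter-Fluor fluorescence after 1hr.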

[4] = Caspase-3/7 induction in CHO-K1 cells by small molecules, qHTS assay (AID 1346980); also: nearly all actives have a fitted effect of over 15% in size
In short: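 Wild-type cells were seeded at 1,500 per well and settled 5 hr at 37 C, 5% CO2, then exposed to DMSO-dissolved compounds for 17 hr. Caspase-Glo 3/7 reagent was added, and luminescence was read after 30min at room temperature.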

[5] = Caspase-3/7 induction in HepG2 cells by small molecules, qHTS cell viability counter screen (AID 1346981); also: series mostly up to about 92 µM; nearly all actives have a fitted effect of over 30% in size
In short: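 In this quantitative HTS counter screen, compounds delivered in DMSO were left on unmodified HepG2 cells for 16 hr at 37 C. Viability was then determined fluorometrically with CellTiter-Fluor, in parallel with caspase-3/7 induction in the same wells.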

[6] = molecular target: Nuclear receptor subfamily 1 group I member 2 (Homo sapiens) (UniProt O75469); test: Human pregnane X receptor (PXR) small molecule agonists, qHTS assay (AID 1346982); also: nearly all actives have a fitted effect of over 35% in size; also: potency is read from the fitted curve at half-maximal effect
In short: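 Reporter HepG2 cells expressing PXR-Luc are cultured in charcoal-stripped FBS (5%), treated with compounds for 24 hr at 37 C, and assayed by ONE-Glo luminescence after 30 min at room temperature.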

[7] = molecular target: Cytochrome P450 2D6 (Homo sapiens) (UniProt P10635); test: Cytochrome P450 Family 2 Subfamily D Member 6 (CYP2D6) small molecule antagonists: luciferase reporter qHTS assay (AID 1671196); also: series mostly up to about 120 µM; nearly all actives have a fitted effect of over 50% in size
In short: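 Test chemicals meet CYP2D6 plus proluciferin substrate (10 min, RT); NADPH regenerating solution then drives turnover for 1 h. Detection reagent halts the reaction; luminescence measured after 20 min.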

[8] = molecular target: Cytochrome P450 2C19 (Homo sapiens) (UniProt P33261); test: Cytochrome P450 Family 2 Subfamily C Member 19 (CYP2C19) small molecule antagonists: luciferase reporter qHTS assay (AID 1671197); also: nearly all actives have a fitted effect of over 65% in size; also: potency is read from the fitted curve at half-maximal effect
In short: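 Light output is proportional to CYP2C19 activity: proluciferin substrate is converted to luciferin, then detected by a luciferin detection reagent that also stops the 1 h, 37C NADPH-driven reaction. Ketoconazole serves as positive control.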

[9] = molecular target: Cytochrome P450 2C9 (Homo sapiens) (UniProt P11712); test: Cytochrome P450 Family 2 Subfamily C Member 9 (CYP2C9) small molecule antagonists: luciferase reporter qHTS assay (AID 1671198); also: nearly all actives have a fitted effect of over 50% in size; also: potency is read from the fitted curve at half-maximal effect
In short: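 CYP2C9 activity was measured with a P450-Glo proluciferin substrate. Enzyme–substrate mix was held with compound for 10 min at room temperature, then NADPH regeneration solution was added for 1 h at 37C. Luciferin product was read as luminescence.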

[10] = molecular target: Cytochrome P450 1A2 (Homo sapiens) (UniProt P05177); test: Cytochrome P450 Family 1 Subfamily A Member 2 (CYP1A2) small molecule antagonists: luciferase reporter qHTS assay (AID 1671199); also: nearly all actives have a fitted effect of over 50% in size; also: potency is read from the fitted curve at half-maximal effect
In short: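 Steps: enzyme-substrate mix dispensed; test compounds and furafylline control pinned in; 10 min room temperature; NADPH regeneration solution added, 1 h; reaction stopped with luciferin detection reagent; luminescence read after 20 min.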

[11] = molecular target: Cytochrome P450 3A4 (Homo sapiens) (UniProt P08684); test: Cytochrome P450 Family 3 Subfamily A Member 4 (CYP3A4) small molecule antagonists: luciferase reporter qHTS assay (AID 1671201); also: nearly all actives have a fitted effect of over 50% in size; also: potency is read from the fitted curve at half-maximal effect
In short: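 Compounds in DMSO were pin-transferred onto CYP3A4 enzyme-substrate mix and held 10 min at room temperature. NADPH regenerating solution started the reaction for 1 h; luciferin detection reagent stopped it, and luminescence was read after 20 min.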

[12] = molecular target: Nuclear receptor subfamily 1 group I member 2 (Rattus norvegicus) (UniProt Q9R1A7); test: Rat pregnane X receptor (rPXR) activation by small molecules, qHTS assay (AID 1346983); details: rPXR luciferase reporter cells, One-Glo luminescence, 24 h; max activation: hits give high values; also: nearly all actives have a fitted effect of over 20% in size
In short: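 Cell-based rPXR luciferase reporter assay, 2,000 cells per well, rested 5hr at 37 C before compound addition in DMSO, then 24 hr at 37 C. One-Glo reagent was added and luminescence read after 30 min at room temperature.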

[13] = molecular target: Nuclear receptor subfamily 1 group I member 2 (Homo sapiens) (UniProt O75469); test: CYP3A4 induction through human pregnane X receptor (PXR) by small molecules, qHTS assay (AID 1346984); also: nearly all actives have a fitted effect of over 40% in size; also: potency is read from the fitted curve at half-maximal effect
In short: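 Induction measured in HepG2-based DPX-2 cells co-expressing human PXR and a CYP3A4 promoter-driven luciferase. After a 24-hour compound exposure, cells received CYP3A4 luciferin substrate at 3uM final for 3 hours, and light output was then recorded.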

[14] = molecular target: Nuclear receptor subfamily 1 group I member 2 (Homo sapiens) (UniProt O75469); test: Human pregnane X receptor (PXR) activation by small molecules, qHTS assay (AID 1346985); also: nearly all actives have a fitted effect of over 40% in size; also: potency is read from the fitted curve at half-maximal effect
In short: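 DPX-2 cells (HepG2 co-transfected with a PXR response element and a CYP3A4-promoter luciferase construct) were seeded at 2,000 per well, rested 5 hr at 37C, then exposed to DMSO-dissolved compounds for 24 hr. Activation was read as luciferase luminescence.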

[15] = molecular target: Voltage-gated inwardly rectifying potassium channel KCNH2 (Homo sapiens) (UniProt Q12809); test: Human Ether-a-go-go-Related Gene (hERG) channel small molecule antagonists: fluorescence cell-based qHTS assay (AID 1671200); also: nearly all actives have a fitted effect of over 50% in size; also: potency is read from the fitted curve at half-maximal effect
In short: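 Channel function was assessed by thallium flux. Cells seeded the previous day and kept at 37 C took up FluxOR II dye over 1 h in the dark at room temperature, then sat another 10 min before stimulation.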

[16] = Caspase-3/7 induction in HepG2 cells by small molecules, qHTS assay (AID 1346978); also: nearly all actives have a fitted effect of over 15% in size
In short: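 Wild-type HepG2 cells (2,000/well) were settled 5 h at 37 C, 5% CO2, then exposed to compounds in DMSO for 17 h. Caspase-3/7 activity was read by luminescence 30 min after adding Caspase-Glo 3/7 reagent at room temperature.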
% is scaled to controls: 0 for no effect and ±100 for the full control effect.

Chain of Cytochrome P450 3A4 (Homo sapiens) (P08684 whole entry, looked up): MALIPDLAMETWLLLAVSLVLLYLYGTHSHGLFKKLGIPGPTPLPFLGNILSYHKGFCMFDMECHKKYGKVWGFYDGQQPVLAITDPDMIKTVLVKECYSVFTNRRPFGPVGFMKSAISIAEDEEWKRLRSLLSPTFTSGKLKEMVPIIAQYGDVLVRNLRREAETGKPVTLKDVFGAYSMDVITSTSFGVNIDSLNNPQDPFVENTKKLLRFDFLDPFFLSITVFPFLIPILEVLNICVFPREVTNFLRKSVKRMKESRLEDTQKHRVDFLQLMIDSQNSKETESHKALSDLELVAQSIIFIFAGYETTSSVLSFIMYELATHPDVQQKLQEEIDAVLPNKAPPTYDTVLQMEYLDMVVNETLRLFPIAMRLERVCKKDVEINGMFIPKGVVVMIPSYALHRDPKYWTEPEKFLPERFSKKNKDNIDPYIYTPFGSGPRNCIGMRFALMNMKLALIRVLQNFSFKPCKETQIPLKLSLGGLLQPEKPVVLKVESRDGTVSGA
Chain of Cytochrome P450 1A2 (Homo sapiens) (P05177 whole entry, looked up): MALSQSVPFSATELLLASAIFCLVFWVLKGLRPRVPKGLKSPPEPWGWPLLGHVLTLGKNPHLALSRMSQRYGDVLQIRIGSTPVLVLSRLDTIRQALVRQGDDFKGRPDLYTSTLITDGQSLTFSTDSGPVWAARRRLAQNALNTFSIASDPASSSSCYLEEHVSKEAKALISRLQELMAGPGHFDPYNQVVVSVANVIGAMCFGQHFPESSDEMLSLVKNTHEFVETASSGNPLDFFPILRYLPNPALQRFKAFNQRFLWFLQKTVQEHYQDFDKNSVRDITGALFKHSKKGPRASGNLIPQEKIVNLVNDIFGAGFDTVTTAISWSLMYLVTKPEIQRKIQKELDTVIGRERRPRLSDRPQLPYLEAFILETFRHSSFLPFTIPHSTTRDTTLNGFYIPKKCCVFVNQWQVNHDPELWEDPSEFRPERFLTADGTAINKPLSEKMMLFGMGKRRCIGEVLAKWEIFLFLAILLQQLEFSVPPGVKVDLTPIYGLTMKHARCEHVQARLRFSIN
Chain of Nuclear receptor subfamily 1 group I member 2 (Rattus norvegicus) (Q9R1A7 whole entry, looked up): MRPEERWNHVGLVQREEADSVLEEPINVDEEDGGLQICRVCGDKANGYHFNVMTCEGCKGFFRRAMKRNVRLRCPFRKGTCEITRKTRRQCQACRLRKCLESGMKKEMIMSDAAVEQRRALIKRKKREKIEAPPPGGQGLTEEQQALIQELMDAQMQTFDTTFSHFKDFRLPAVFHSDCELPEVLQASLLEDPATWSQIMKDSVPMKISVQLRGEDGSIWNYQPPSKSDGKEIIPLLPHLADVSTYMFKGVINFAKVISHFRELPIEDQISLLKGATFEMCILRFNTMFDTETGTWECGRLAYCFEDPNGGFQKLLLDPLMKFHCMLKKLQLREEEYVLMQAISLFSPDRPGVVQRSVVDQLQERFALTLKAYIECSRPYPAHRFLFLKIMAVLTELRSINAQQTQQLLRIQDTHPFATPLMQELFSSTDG
Chain of Cytochrome P450 2D6 (Homo sapiens) (P10635 whole entry, looked up): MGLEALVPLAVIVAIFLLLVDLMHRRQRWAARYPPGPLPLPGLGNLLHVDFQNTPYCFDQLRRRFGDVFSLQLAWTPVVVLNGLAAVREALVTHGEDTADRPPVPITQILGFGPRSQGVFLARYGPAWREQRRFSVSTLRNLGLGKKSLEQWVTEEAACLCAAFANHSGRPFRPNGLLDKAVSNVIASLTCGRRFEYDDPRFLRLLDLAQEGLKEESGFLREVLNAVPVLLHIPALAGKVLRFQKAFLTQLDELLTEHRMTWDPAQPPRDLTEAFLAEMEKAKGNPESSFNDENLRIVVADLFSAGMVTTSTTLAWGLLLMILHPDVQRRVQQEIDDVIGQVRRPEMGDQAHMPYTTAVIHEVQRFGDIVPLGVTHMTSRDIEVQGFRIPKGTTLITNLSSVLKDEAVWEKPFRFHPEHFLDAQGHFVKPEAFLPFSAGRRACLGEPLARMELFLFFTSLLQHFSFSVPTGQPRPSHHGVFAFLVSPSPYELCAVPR
Chain of Voltage-gated inwardly rectifying potassium channel KCNH2 (Homo sapiens) (Q12809 whole entry, looked up): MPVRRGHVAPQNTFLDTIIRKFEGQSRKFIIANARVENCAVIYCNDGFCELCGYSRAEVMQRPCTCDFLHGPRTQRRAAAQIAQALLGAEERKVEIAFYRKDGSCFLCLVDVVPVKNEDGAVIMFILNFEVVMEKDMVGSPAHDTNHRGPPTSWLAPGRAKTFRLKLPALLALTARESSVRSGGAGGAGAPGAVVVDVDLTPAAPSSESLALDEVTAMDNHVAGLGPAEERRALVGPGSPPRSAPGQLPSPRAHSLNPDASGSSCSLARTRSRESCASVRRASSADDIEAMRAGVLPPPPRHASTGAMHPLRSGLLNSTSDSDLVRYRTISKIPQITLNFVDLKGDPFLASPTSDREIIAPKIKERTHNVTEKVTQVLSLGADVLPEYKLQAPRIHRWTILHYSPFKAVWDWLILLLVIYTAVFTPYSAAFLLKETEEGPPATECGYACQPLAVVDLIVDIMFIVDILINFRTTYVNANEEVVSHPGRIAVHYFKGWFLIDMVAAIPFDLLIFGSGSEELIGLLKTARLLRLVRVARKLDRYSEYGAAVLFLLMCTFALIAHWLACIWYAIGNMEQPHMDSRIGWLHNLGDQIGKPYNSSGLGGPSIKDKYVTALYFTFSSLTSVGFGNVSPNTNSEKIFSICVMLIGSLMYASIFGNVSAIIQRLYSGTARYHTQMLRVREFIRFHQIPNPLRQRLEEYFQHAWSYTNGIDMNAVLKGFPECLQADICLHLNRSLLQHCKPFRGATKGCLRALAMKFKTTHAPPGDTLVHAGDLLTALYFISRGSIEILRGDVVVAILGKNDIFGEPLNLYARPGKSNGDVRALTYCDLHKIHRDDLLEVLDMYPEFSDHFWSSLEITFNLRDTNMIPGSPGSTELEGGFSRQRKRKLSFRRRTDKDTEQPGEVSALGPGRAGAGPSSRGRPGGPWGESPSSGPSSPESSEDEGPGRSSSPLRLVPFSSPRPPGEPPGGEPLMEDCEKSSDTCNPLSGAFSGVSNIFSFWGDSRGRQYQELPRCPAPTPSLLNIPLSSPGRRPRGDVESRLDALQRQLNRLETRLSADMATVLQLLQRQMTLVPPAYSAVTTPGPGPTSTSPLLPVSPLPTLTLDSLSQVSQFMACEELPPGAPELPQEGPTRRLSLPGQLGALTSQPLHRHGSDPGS
Chain of Cytochrome P450 2C19 (Homo sapiens) (P33261 whole entry, looked up): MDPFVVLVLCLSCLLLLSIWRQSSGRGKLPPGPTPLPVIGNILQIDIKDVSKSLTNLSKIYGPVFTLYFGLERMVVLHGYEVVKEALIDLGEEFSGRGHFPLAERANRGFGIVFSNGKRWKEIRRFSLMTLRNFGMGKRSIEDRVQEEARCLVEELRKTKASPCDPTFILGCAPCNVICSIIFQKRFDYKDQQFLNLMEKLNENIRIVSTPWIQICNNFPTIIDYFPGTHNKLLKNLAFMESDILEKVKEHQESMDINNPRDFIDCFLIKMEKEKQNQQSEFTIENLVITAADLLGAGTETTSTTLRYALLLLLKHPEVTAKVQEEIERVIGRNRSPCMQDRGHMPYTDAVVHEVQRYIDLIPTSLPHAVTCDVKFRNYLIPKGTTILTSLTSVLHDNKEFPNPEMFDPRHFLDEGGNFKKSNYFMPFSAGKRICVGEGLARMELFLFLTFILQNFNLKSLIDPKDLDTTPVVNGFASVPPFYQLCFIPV
Chain of Thyrotropin-releasing hormone receptor (Homo sapiens) (P34981 whole entry, looked up): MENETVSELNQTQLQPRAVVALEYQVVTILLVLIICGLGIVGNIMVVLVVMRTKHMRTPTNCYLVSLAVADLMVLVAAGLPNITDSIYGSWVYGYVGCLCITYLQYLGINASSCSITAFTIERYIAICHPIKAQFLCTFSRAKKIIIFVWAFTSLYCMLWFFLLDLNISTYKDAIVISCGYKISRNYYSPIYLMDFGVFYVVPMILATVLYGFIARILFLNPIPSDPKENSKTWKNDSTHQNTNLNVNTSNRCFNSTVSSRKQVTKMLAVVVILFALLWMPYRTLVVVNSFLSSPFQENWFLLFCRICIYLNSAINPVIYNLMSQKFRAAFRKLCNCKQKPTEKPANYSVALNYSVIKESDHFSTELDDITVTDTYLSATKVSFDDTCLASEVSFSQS
Chain of Nuclear receptor subfamily 1 group I member 2 (Homo sapiens) (O75469 whole entry, looked up): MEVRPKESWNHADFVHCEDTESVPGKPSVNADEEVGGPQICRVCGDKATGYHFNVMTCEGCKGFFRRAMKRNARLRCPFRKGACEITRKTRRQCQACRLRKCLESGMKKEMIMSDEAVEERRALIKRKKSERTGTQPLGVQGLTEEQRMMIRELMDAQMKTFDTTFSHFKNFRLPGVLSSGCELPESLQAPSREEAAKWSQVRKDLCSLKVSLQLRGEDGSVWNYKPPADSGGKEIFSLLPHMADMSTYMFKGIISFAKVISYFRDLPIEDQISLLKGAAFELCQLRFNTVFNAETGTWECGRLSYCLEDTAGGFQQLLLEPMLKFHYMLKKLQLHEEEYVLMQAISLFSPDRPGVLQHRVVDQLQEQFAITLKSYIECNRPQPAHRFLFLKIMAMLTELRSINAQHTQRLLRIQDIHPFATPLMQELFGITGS
Chain of Cytochrome P450 2C9 (Homo sapiens) (P11712 whole entry, looked up): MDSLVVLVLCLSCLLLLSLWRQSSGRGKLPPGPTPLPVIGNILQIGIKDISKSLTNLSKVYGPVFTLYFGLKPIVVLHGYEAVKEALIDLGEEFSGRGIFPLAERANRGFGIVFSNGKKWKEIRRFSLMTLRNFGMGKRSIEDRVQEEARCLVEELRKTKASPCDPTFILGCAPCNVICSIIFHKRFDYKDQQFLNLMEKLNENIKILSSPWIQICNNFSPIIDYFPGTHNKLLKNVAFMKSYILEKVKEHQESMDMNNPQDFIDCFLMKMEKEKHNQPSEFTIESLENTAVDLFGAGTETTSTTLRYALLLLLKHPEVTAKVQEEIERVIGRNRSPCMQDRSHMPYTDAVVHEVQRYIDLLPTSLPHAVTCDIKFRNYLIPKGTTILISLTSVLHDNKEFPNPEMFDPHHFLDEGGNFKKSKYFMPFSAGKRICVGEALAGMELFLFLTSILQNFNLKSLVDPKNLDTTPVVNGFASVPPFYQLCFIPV

O=C(O)c1ccc(O)c(O)c1
active: Potency [8] 79.6 µM | Potency [9] 35.5 µM | Potency [10] 31.7 µM
inactive: outcome [1] | Potency [2] | Potency [3] | Potency [4] | Potency [5] | Potency [6] | Potency [7] | Potency [11]

COc1cc(C)c(Cc2cnc(N)nc2N)cc1OC
inactive: outcome [1] | Potency [2] | Potency [3] | Potency [4] | Potency [5] | Potency [6] | max activation [12] -0.291% | Potency [13] | Potency [14] | Potency [7] | Potency [8] | Potency [9] | Potency [10] | Potency [15] | Potency [11]

O=C(OCCCCCOC(=O)c1ccccc1)c1ccccc1
inactive: outcome [1] | Potency [2] | Potency [3] | Potency [4] | Potency [5] | Potency [6] | Potency [7] | Potency [11]
active: Potency [8] 56.4 µM | Potency [9] 11.2 µM | Potency [10] 7.96 µM

CC(C)(Cc1c[nH]c2ccccc12)NCC(O)COc1ccccc1C#N (stereo not given)
inactive: outcome [1] | Potency [16] | Potency [3] | Potency [4] | Potency [5] | Potency [6] | max activation [12] 11.7% | Potency [8] | Potency [11]
active: Potency [13] 12.6 µM | Potency [14] 28.2 µM | Potency [15] 8.49 µM

CC(C)(C(=O)O)c1ccc(C(O)CCCN2CCC(C(O)(c3ccccc3)c3ccccc3)CC2)cc1 (stereo not given)
inactive: outcome [1] | Potency [2] | Potency [3] | Potency [4] | Potency [5] | Potency [6]

CCc1ccc2c(c1)C(=O)c1ccccc1C2=O
inactive: outcome [1] | Potency [2] | Potency [4] | Potency [5]
active: Potency [6] 21.7 µM | Potency [8] 11.2 µM | Potency [9] 10 µM | Potency [10] 2.24 µM | Potency [11] 17.8 µM

CC1(C)CC(O)CC(C)(C)N1[O]
inactive: outcome [1] | Potency [2] | Potency [3] | Potency [4] | Potency [5] | Potency [6] | Potency [7] | Potency [9] | Potency [10] | Potency [15] | Potency [11]

CCC(C)C1N=C(C)C(C)S1 (stereo not given)
inactive: outcome [1] | Potency [2] | Potency [3] | Potency [4] | Potency [5] | Potency [15]
active: Potency [6] 34.4 µM | Potency [8] 39.9 µM | Potency [9] 39.9 µM | Potency [11] 25.2 µM

CCOC(C)OCC
inactive: outcome [1] | Potency [2] | Potency [3] | Potency [4] | Potency [5] | Potency [6] | max activation [12] -4.85% | Potency [13] | Potency [14] | Potency [7] | Potency [9] | Potency [10] | Potency [15] | Potency [11]
active: Potency [8] 69 µM

CC(O)C(C)O (stereo not given)
inactive: outcome [1] | Potency [2] | Potency [3] | Potency [4] | Potency [5] | Potency [6] | Potency [7] | Potency [8] | Potency [15] | Potency [11]
